Only some compounds are listed: those with a hit (about 27% of all), similar ones and a draw of the others.
sEH activator: increases human soluble epoxide hydrolase activity; P34913; purified human sEH enzymatic activity, activator screen; activation, % at 2 µM; 91,000 tested, 0.04% active; AID 717; in the data active = activation above about 37%
Target sequence (P34913 whole entry, looked up): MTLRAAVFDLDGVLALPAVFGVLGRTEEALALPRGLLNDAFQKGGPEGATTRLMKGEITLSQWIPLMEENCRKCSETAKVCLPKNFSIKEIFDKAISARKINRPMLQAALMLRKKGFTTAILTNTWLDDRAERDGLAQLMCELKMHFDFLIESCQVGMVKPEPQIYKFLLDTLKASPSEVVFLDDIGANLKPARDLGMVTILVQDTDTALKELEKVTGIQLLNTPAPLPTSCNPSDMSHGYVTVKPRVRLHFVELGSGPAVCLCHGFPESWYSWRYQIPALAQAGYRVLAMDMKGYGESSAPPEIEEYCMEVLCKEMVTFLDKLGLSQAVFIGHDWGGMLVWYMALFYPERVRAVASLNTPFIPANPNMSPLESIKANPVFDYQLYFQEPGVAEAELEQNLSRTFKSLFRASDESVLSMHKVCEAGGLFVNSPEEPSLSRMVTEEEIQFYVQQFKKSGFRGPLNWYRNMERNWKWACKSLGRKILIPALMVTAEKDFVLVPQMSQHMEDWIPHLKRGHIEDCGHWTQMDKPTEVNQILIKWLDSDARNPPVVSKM
sEH inhibitor: soluble epoxide hydrolase (human) inhibition | P34913 | recombinant human sEH enzymatic activity assay | inhibition, % at 2 µM | 91,000 tested, 0.34% active; in the data active = inhibition above about 80%
CYP2C9 act: activators of human CYP2C9 | AID 1024 | recombinant CYP2C9, luciferin-H conversion, luminescence; active compounds read high; factor 1 = untreated enzyme, 0 = blocked | 96,000 tested, 1.4% active | activation factor at 5 µM;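 active = activation factor of 2 or more for CYP2C9 at a 5 µM dose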
CYP2C19 inhib: blocks human cytochrome P450 2C19; P33261; inhibition, % at 5 µM; CYP2C19 Supersomes, luciferin-H EGE luminescence, 30 min; 96,000 tested, 21% active;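 active = CYP2C19 inhibition above a set limit at 5 µM in the primary screen, cut at about 50% in these data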
CYP2C9 inh: human CYP2C9 inhibition; inhibition, % at 5 µM; CYP2C9 Supersomes, luciferin-H conversion, luminescence; AID 777; 96,000 tested, 20% active; P11712;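 active = blocking of liver enzyme CYP2C9 beyond about 50% at 5 µM, limit read from the data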
CYP2C19 activ: increases human CYP2C19 enzyme activity; AID 1025; P33261; recombinant CYP2C19, luciferin-H EGE luminescence; active compounds read high; 0 = fully inhibited enzyme, 1 = untreated enzyme; activation factor at 5 µM; 96,000 tested, under 10 active;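 active = activation factor of at least 2 at 5 µM in the primary screen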
Large screens that a line does not name were inactive.

CCCCNC(=O)CS(=O)Cc1nc(-c2cccc(C)c2)oc1C (stereo not given)	none
C=CCC(c1ccccc1F)N(CCN1CCOCC1)C(=O)Nc1cccc(Cl)c1 (stereo not given)	CYP2C9 inh 86.6
COC(=O)CNC(=O)c1c(-c2ccccc2Cl)noc1C	none
COC(=O)c1[nH]c2ccc(C)cc2c1NC(=O)CN1CCCc2ccccc21	CYP2C9 inh 84.9
O=C(Nc1ccc(S(=O)(=O)N2CCCCCC2)cc1)C1CCCO1 (stereo not given)	none
COc1ccc(C(CC(=O)c2ccc(O)cc2)S(=O)(=O)c2ccc(C)cc2)cc1 (stereo not given)	CYP2C19 inhib 71, CYP2C9 inh 88
COc1cccc(C(=O)Nc2cccnc2)c1	none
COc1ccc(NC(=O)CN(C)S(=O)(=O)c2ccc3c(c2)OCCO3)c2ncccc12	none
Cc1ccc(C(=O)NCCn2cc(SCC(=O)Nc3cc(C)on3)c3ccccc32)cc1	CYP2C19 inhib 91.2, CYP2C9 inh 86.2 (no result: sEH activator, sEH inhibitor)
COc1ccccc1/C=C/C(=O)c1cc(Br)ccc1OC(=O)c1ccco1	none (no result: CYP2C9 act, CYP2C19 inhib, CYP2C9 inh, CYP2C19 activ)
CC(C)COc1ccc(C(=O)Nc2scc(-c3ccc(Cl)cc3Cl)c2C(N)=O)cc1	CYP2C9 inh 67
COc1ccccc1C1C(C#N)=C(N)Oc2cc(C)n(Cc3ccccn3)c(=O)c21 (stereo not given)	none
CCOC(=O)c1c(NC(=O)c2nn(CC)cc2Br)c(C#N)nn1-c1ccccc1	CYP2C19 inhib 64
CCCCC(=O)NC(c1ccc(OC)c(OC)c1)c1c(O)ccc2ccccc12 (stereo not given)	CYP2C19 inhib 63, CYP2C9 inh 88
O=C(NCC(=O)N(c1cccnc1)C(C(=O)NC1CCCCC1)c1cccnc1)c1ccco1 (stereo not given)	none
C/C(=C(\C#N)C(=O)NCc1ccccc1)N(C)C	none
Cc1cc(C(=O)OCC(=O)Nc2ncc(C(F)(F)F)cc2Cl)c(C)o1	none (no result: sEH activator, sEH inhibitor)
CCCNC(=O)COC(=O)c1ccccc1OCc1ccc(Cl)cc1	CYP2C19 inhib 87, CYP2C9 inh 78
CCn1c(O)c(C=NC2CCCC2)sc1=S	CYP2C19 inhib 68.8, CYP2C9 inh 51.2
O=C(c1ccccc1F)N1CCN(S(=O)(=O)c2ccc(S(=O)(=O)N3CCCCC3)cc2)CC1	CYP2C19 inhib 80.5
COC(=O)CSc1nnc(CNC(=O)c2ccccc2OC)n1-c1ccc(OC)cc1	none
CC1CCN(S(=O)(=O)c2ccc3c(c2)C(=NO)c2cc(S(=O)(=O)N4CCC(C)CC4)ccc2-3)CC1	none (no result: sEH activator, sEH inhibitor)
O=C(NCC1CCS(=O)(=O)C1)NCC1CCS(=O)(=O)C1 (stereo not given)	none
COc1cc(CCC(=O)OCC(=O)Nc2nc(C)c(Cl)cc2Cl)cc(OC)c1OC	none
COc1cccc(-c2csc(N3CCN(C(=S)Nc4ccccc4Cl)CC3)n2)c1	CYP2C19 inhib 73, CYP2C9 inh 64
O=c1cc(O)n(-c2ccc(F)cc2)c(=S)[nH]1	none
CCSC1=N/C(=C\c2ccc(C(=O)O)cc2)C(=O)S1	none
CCCOC(=O)c1ccc(Oc2c(-c3ccc(OC)cc3O)n[nH]c2C)cc1	CYP2C9 inh 83.4
COc1ccc(/C=N\NS(=O)(=O)c2ccc(Cl)cc2)cc1COc1ccccc1[N+](=O)[O-]	none (no result: CYP2C9 act, CYP2C19 inhib, CYP2C9 inh, CYP2C19 activ)
Cc1ccc(Cl)cc1N1CCN(Cc2nnnn2Cc2ccco2)CC1	CYP2C19 inhib 77, CYP2C9 inh 93
c1coc(-c2nnc3sc(C4CCCCC4)nn23)c1	none (no result: sEH activator, sEH inhibitor)
Cc1ccc2[nH]c(=O)c(C(c3nnnn3CC3CCCO3)N3CCc4ccccc4C3)cc2c1 (stereo not given)	none
O=c1cc(CN2CCN(c3ccccc3F)CC2)c2cc3c(cc2o1)CCCC3	none
CN1CC(=O)N(CC(=O)Nc2ccc(F)cc2)c2ccccc2C1=O	none
COc1cc(NS(=O)(=O)c2ccc(OC)c(OC)c2)cc(OC)c1	CYP2C19 inhib 99.5, CYP2C9 inh 73.9
O=C(Nc1ccccc1C(=O)O)c1cncc(Br)c1	CYP2C9 inh 60.3
Cc1cccc(NC(=O)C2CCCN(C(=O)Nc3ccccc3)C2)c1C (stereo not given)	none
CC(C)CCOP(=O)(c1ccc(N(C)C)cc1)C(O)c1ccccc1F (stereo not given)	CYP2C19 inhib 74.0
CCN(CC)S(=O)(=O)c1ccc(NC(=O)Cn2cnc3ccccc3c2=O)cc1	CYP2C9 inh 67.2
Cc1cc(NC(=O)CCSc2nc(-c3ccco3)cc(C(F)(F)F)n2)n(-c2ccccc2)n1	none (no result: CYP2C9 act, CYP2C19 inhib, CYP2C9 inh, CYP2C19 activ)
CCN(CC)c1ccc(CN2CCCCCC2)cc1	none
Cc1ccc(C2CN=NC23CCc2ccccc2C3=O)cc1 (stereo not given)	CYP2C19 inhib 74.8
CN(Cc1cccs1)S(=O)(=O)c1cccs1	CYP2C19 inhib 91.5
COC(=O)c1scc(C)c1N/N=C(\C)c1cc(F)c(Cl)cc1F	none
Cc1cccc(-n2c(C)nc3c(cnn3-c3ccc(F)cc3)c2=O)c1	none
CCOc1ccc(C(=O)NCC2CCCO2)cc1 (stereo not given)	none
CCCCNC(=O)Cn1c(-c2ccc(OC)cc2)noc1=O	CYP2C19 inhib 65
COc1ccc(-c2noc(-c3ccccc3-c3ccccc3)n2)cc1OC	CYP2C9 inh 67
O=c1[nH]c(C2CCCN(S(=O)(=O)c3ccccc3)C2)nc2c1nnn2Cc1ccccc1 (stereo not given)	CYP2C9 inh 81
[O-][N+]12CCN(CC1)c1ccccc12	none
CCOC(=O)c1nnn(-c2nc(N3CCCC3)nc(N3CCCC3)n2)c1-c1ccccc1	CYP2C19 inhib 51.0
COCCCn1c(SCC(=O)NC(C)C)nnc1-c1ccccc1	none
CCOc1ccc2nc(SCC(=O)N3CCCCCC3)c(C#N)cc2c1	CYP2C9 inh 69
CC(C(=O)OCn1nnc2ccccc2c1=O)N1C(=O)c2ccccc2C1=O (stereo not given)	none
CCN1CCC(C(=O)NC2CCCC2)(N(Cc2cccs2)C(=O)Cn2nnc3ccccc32)CC1	none (no result: sEH activator, sEH inhibitor)
CCCC(=O)Nc1cnc(NC(=O)c2cccc(F)c2)cc1C	CYP2C19 inhib 68.4 (no result: sEH activator, sEH inhibitor)
CCC(C)(C)NC(=O)C(c1cccn1C)N(C(=O)Cn1nnc2ccccc21)c1ccc(F)cc1 (stereo not given)	none
O=C(COc1ccccc1)Nc1cccc(-c2nc3cc4ccccc4cc3[nH]2)c1	CYP2C9 inh 80
CC(=O)c1cccc(NC(=O)Cc2ccc3c(c2)CCCC3)c1	CYP2C9 act 2.6
CCOC(=O)NC1(NC2CCCCC2)Oc2ccccc2O1	CYP2C9 inh 56.7
Cc1occc1-c1nnc(SCC(=O)c2cc3ccccc3oc2=O)o1	CYP2C9 inh 90 (no result: sEH activator, sEH inhibitor)
COc1ccc(-n2c(Cc3cccn3C)nnc2SCC(=O)Nc2ccc(C)cc2)cc1	CYP2C9 inh 53 (no result: sEH activator, sEH inhibitor)

High-throughput results: PubChem, several laboratories
